Holding throughout (conditions): modulator concentration 10 µM
In experiment [1] the test system is RAW-Dual (murine macrophage reporter line). Nature of the experiment: NF-kB reporter (SEAP) activity fold change vs agonist alone; higher = enhanced NF-kB activity. An outline of the steps: (§1)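 Compound reached 10 μM final in each well by pin transfer, onto RAW-Dual murine macrophage reporter cells seeded at 50 000 per well in 384-well plates. After 1 hour at 37 °C, the cells were stimulated overnight with a PRR agonist. SEAP in the supernatant was read with QUANTI-Blue at 620 nm absorbance for NF-κB, and Lucia luciferase was read with QUANTI-Luc luminescence for IRF. Each signal was turned into fold change against the mean agonist-only control on the same plate, and two replicate plates were averaged with propagated errors.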

The test system is the same in experiment [2]. Nature of the experiment: IRF reporter (Lucia luciferase) activity fold change vs agonist alone; higher = enhanced IRF activity. The essentials:
as §1

Experiment [3] shares this test system. Nature of the experiment: viability score (confluency relative to resting cells, overnight) (fraction); higher = more viable, active = viable (0.7 or more). An outline of the steps:
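RAW-Dual macrophages in 384-well plates were incubated overnight with compound, final concentration 10 μM. Confluency images from IncuCyte were processed in IncuCyte software into two masks covering all imaged wells. The viability score is each well's confluency relative to resting cells, and a compound met the cutoff when both masks exceeded 70% of resting cells.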

Where [4] appears, read: agonist: CpG ODN 1826 0.5 ug/mL.

± gives the standard deviation.

Consider `COC(c1ccccc1)(c1ccccc1)C(Oc1nc(C)cc(C)n1)C(=O)O` (stereo not drawn) [Prestw-1497], for which the NF-kB reporter is 0.986 ± 0.077 in experiment [1] (setting [4]), 0.945 ± 0.07 in experiment [1] (agonist: LPS 0.1 ug/mL) and 0.936 ± 0.091 in experiment [1] (agonist: MPLA […]). Also, the IRF reporter in experiment [2] (agonist: 3'3'-cGAMP 10 ug/mL) was determined as 1.09 ± 0.052; in experiment [2] (agonist: LPS 0.1 ug/mL), 1.31 ± 0.18; in experiment [2] (agonist: MPLA […]) it was 1.44 ± 0.32. In experiment [3], the viability score is 1.05 (active).
For `O=C(COCc1ccccc1)NC1CCC(F)(F)CC1`, the NF-kB reporter in experiment [1] (setting [4]) was 0.891 ± 0.068; in experiment [1] (agonist: LPS 0.1 ug/mL), 1.03 ± 0.14; in experiment [1] (agonist: MPLA […]), 0.777 ± 0.057. Further, the IRF reporter in experiment [2] (agonist: 3'3'-cGAMP 10 ug/mL) was 0.643 ± 0.036; in experiment [2] (agonist: LPS 0.1 ug/mL), 1.1 ± 0.069; in experiment [2] (agonist: MPLA […]), 1.02 ± 0.36. For the same compound, the viability score in experiment [3] was 1.01 (active).
Take `CCN(CC)c1ccc(C2Nc3ccccc3-c3nnc(SC)nc3O2)c(OC)c1` (stereo not drawn): the NF-kB reporter in experiment [1] (setting [4]) came to 0.889 ± 0.07; in experiment [1] (agonist: LPS 0.1 ug/mL), 0.986 ± 0.066; in experiment [1] (agonist: MPLA […]) it was 0.985 ± 0.059. Further, the IRF reporter is 0.954 ± 0.024 in experiment [2] (agonist: 3'3'-cGAMP 10 ug/mL), 1.39 ± 0.24 in experiment [2] (agonist: LPS 0.1 ug/mL) and 0.87 ± 0.076 in experiment [2] (agonist: MPLA […]). Moreover, the viability score in experiment [3] is 1.01 (active).
`Clc1ccc2c(c1)CCc1cccnc1C2=C1CCNCC1`: the NF-kB reporter in experiment [1] (setting [4]) was determined as 0.345 ± 0.04; in experiment [1] (agonist: LPS 0.1 ug/mL), 0.654 ± 0.052; in experiment [1] (agonist: MPLA […]), 0.814 ± 0.048. Moreover, the IRF reporter in experiment [2] (agonist: 3'3'-cGAMP 10 ug/mL) was determined as 0.505 ± 0.026; in experiment [2] (agonist: LPS 0.1 ug/mL), 0.81 ± 0.14; in experiment [2] (agonist: MPLA […]), 0.754 ± 0.15. Moreover, the viability score in experiment [3] was 0.36 (inactive).
Consider `O=C(O)c1ccccc1`, for which the NF-kB reporter stood at 1.07 ± 0.21 in experiment [1] (setting [4]), 1.24 ± 0.38 in experiment [1] (agonist: LPS 0.1 ug/mL) and 0.974 ± 0.089 in experiment [1] (agonist: MPLA […]). The IRF reporter in experiment [2] (agonist: 3'3'-cGAMP 10 ug/mL) is 0.933 ± 0.029; in experiment [2] (agonist: LPS 0.1 ug/mL), 1.46 ± 0.34; in experiment [2] (agonist: MPLA […]), 1.33 ± 0.1. Besides, the viability score in experiment [3] was 0.998 (active).
As to `CCC(=O)N(CCC(c1ccccc1OC)C1CCOC(C)(C)C1)Cc1ccc(OC)cc1` (stereo not drawn), the NF-kB reporter in experiment [1] (setting [4]) worked out at 0.907 ± 0.072; in experiment [1] (agonist: LPS 0.1 ug/mL), 0.986 ± 0.059; in experiment [1] (agonist: MPLA […]) it was 0.938 ± 0.056. Besides, the IRF reporter in experiment [2] (agonist: 3'3'-cGAMP 10 ug/mL) stood at 1.04 ± 0.055; in experiment [2] (agonist: LPS 0.1 ug/mL), 1.23 ± 0.29; in experiment [2] (agonist: MPLA […]), 1.04 ± 0.088. In addition, the viability score in experiment [3] is 1.01 (active).
`COCCOC(=O)C1=C(C)NC(=O)NC1c1cc(OC)c(OC)c(OC)c1` (stereo not drawn): the NF-kB reporter turned out to be 0.937 ± 0.064 in experiment [1] (setting [4]), 1.02 ± 0.062 in experiment [1] (agonist: LPS 0.1 ug/mL) and 0.913 ± 0.069 in experiment [1] (agonist: MPLA […]). The IRF reporter came out at 0.956 ± 0.032 in experiment [2] (agonist: 3'3'-cGAMP 10 ug/mL), 1.2 ± 0.15 in experiment [2] (agonist: LPS 0.1 ug/mL) and 1.08 ± 0.14 in experiment [2] (agonist: MPLA […]). Further, the viability score in experiment [3] was 0.995 (active).
Regarding `Ic1ccc(N=Cc2ccc(C=Nc3ccc(I)cc3)cc2)cc1`, the values for the NF-kB reporter in experiment [1] (setting [4]), in experiment [1] (agonist: LPS 0.1 ug/mL) and in experiment [1] (agonist: MPLA […]) were 1.03 ± 0.081, 0.868 ± 0.083 and 0.997 ± 0.097, respectively. For the same compound, the IRF reporter in experiment [2] (agonist: 3'3'-cGAMP 10 ug/mL) was 0.954 ± 0.038; in experiment [2] (agonist: LPS 0.1 ug/mL), 1.24 ± 0.19; in experiment [2] (agonist: MPLA […]) it was 1.44 ± 0.23. Also, the viability score in experiment [3] was 1.02 (active).
Consider `CC(NC(=O)c1nc2ccccc2[nH]1)c1ccc(Br)cc1` (stereo not drawn), for which the NF-kB reporter in experiment [1] (setting [4]) is 1.07 ± 0.11; in experiment [1] (agonist: LPS 0.1 ug/mL), 0.938 ± 0.061; in experiment [1] (agonist: MPLA […]), 0.985 ± 0.047. Moreover, the IRF reporter in experiment [2] (agonist: 3'3'-cGAMP 10 ug/mL) amounted to 1 ± 0.14; in experiment [2] (agonist: LPS 0.1 ug/mL) it was 1 ± 0.073; in experiment [2] (agonist: MPLA […]) it was 1.13 ± 0.19. Moreover, the viability score in experiment [3] is 1 (active).
Regarding `C#Cc1cccc(Nc2ncnc3cc4c(cc23)OCCOCCOCCO4)c1`, the NF-kB reporter in experiment [1] (setting [4]) is 0.937 ± 0.043; in experiment [1] (agonist: LPS 0.1 ug/mL) it was 1 ± 0.11; in experiment [1] (agonist: MPLA […]) it was 1.11 ± 0.093. Also, the IRF reporter in experiment [2] (agonist: 3'3'-cGAMP 10 ug/mL) came out at 1.02 ± 0.05; in experiment [2] (agonist: LPS 0.1 ug/mL) it was 1.2 ± 0.17; in experiment [2] (agonist: MPLA […]), 1.39 ± 0.36. Further, the viability score in experiment [3] is 1.02 (active).
With `Cc1ccccc1C(=O)N(Cc1cccnc1)c1nc2c(F)cccc2s1`, the results for the NF-kB reporter in experiment [1] (setting [4]), in experiment [1] (agonist: LPS 0.1 ug/mL) and in experiment [1] (agonist: MPLA […]) were 0.288 ± 0.019, 0.749 ± 0.063 and 0.645 ± 0.038, respectively. Also, the IRF reporter turned out to be 1.34 ± 0.06 in experiment [2] (agonist: 3'3'-cGAMP 10 ug/mL), 1.06 ± 0.11 in experiment [2] (agonist: LPS 0.1 ug/mL) and 0.952 ± 0.093 in experiment [2] (agonist: MPLA […]). In addition, the viability score in experiment [3] was 0.984 (active).
Turning to `O=C1C2C3C=CC(C4CC34)C2C(=O)N1N=Cc1ccc(-c2ccc(Cl)cc2)o1` (stereo not drawn), the NF-kB reporter in experiment [1] (setting [4]) amounted to 1.01 ± 0.14; in experiment [1] (agonist: LPS 0.1 ug/mL) it was 1.04 ± 0.074; in experiment [1] (agonist: MPLA […]) it was 0.924 ± 0.068. Further, the IRF reporter worked out at 0.968 ± 0.034 in experiment [2] (agonist: 3'3'-cGAMP 10 ug/mL), 1.56 ± 0.26 in experiment [2] (agonist: LPS 0.1 ug/mL) and 1.15 ± 0.1 in experiment [2] (agonist: MPLA […]). Besides, the viability score in experiment [3] was 1.01 (active).
As to `Nc1nc(N)nc(-c2cc(Cl)ccc2Cl)n1`, the NF-kB reporter turned out to be 0.906 ± 0.22 in experiment [1] (setting [4]), 1 ± 0.052 in experiment [1] (agonist: LPS 0.1 ug/mL) and 1.05 ± 0.093 in experiment [1] (agonist: MPLA […]). The IRF reporter worked out at 0.946 ± 0.052 in experiment [2] (agonist: 3'3'-cGAMP 10 ug/mL), 1.18 ± 0.32 in experiment [2] (agonist: LPS 0.1 ug/mL) and 1.08 ± 0.17 in experiment [2] (agonist: MPLA […]). In addition, in experiment [3], the viability score is 0.986 (active).
On to `O=S(=O)(Cc1ccccc1)Nc1ccccn1`, for which the NF-kB reporter in experiment [1] (setting [4]) came to 0.951 ± 0.054; in experiment [1] (agonist: LPS 0.1 ug/mL), 1.03 ± 0.084; in experiment [1] (agonist: MPLA […]) it was 0.893 ± 0.067. For the same compound, the results for the IRF reporter in experiment [2] (agonist: 3'3'-cGAMP 10 ug/mL), in experiment [2] (agonist: LPS 0.1 ug/mL) and in experiment [2] (agonist: MPLA […]) were 0.961 ± 0.032, 1.49 ± 0.13 and 1.27 ± 0.15, respectively. In experiment [3], the viability score was 1 (active).

Source of the values: the supplement of paper PMC10646978.
